# Results from PubChem BioAssay (Tox21).
# Inconclusive results are not listed. Entries that show only a call come without a potency. More than one record can exist for a structure, and the calls need not agree. Active and inactive are the calls of the source. Unless noted, calls follow the shape of the dose curve; as a rule, active = well fitted curve in the direction sought with a large enough effect in the repeat runs; inconclusive = weak or mixed curves; inactive = no such curve, though single readings can be large; an effect the other way counts as inactive or inconclusive.
# Columns and labels:
# [1] = qHTS assay to identify small molecule agonists of the estrogen receptor alpha (ER-alpha) signaling pathway in the presence of an antagonist - cell viability counter screen (AID 1259386);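 also: series mostly up to about 92 µM; cells exposed to compounds for 22 h at 37 °C before the viability read; nearly all actives have a fitted effect of over 30% in size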
# How it was run: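 Viability counter screen using VM7Luc4E2 (full-length ER-alpha, four ERE-luciferase). The cells were treated with compounds alongside ICI-182,780 10.0nM for 22hr, and live-cell protease fluorescence was quantified with CellTiter-Fluor.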
# [2] = target: Progesterone receptor (Homo sapiens) (UniProt P06401); experiment: qHTS assay to identify small molecule agonists of the progesterone receptor (PR) signaling pathway (AID 1346784; calls by dose curve; also: nearly all actives have a fitted effect of over 30% in size; also: potency is read from the fitted curve at half-maximal effect)
# How it was run: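 PR-UAS-bla HEK 293T cells carrying a UAS-driven beta-lactamase reporter were seeded in medium with 2% charcoal-stripped FBS, preincubated 6 hr at 37C, then exposed to compounds in DMSO for 16 hr; agonism was read by LiveBLAzer B/G FRET fluorescence.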
# [3] = qHTS assay to identify small molecule antagonists of the progesterone receptor (PR) signaling pathway - cell viability counter screen (AID 1346798); also: series mostly up to about 92 µM; nearly all actives have a fitted effect of over 50% in size
# How it was run: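 PR-UAS-bla HEK293T cells in medium with 2% charcoal-stripped FBS were treated with compounds plus R5020 for 16 hr at 37C. Cell viability was then read by CellTiter-Glo luminescence after 30 min at room temperature in the same wells.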
# [4] = qHTS assay to identify small molecule agonists of the progesterone receptor (PR) signaling pathway - cell viability counter screen (AID 1346799; calls by dose curve; also: nearly all actives have a fitted effect of over 45% in size; also: potency is read from the fitted curve at half-maximal effect)
# How it was run: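 PR-UAS-bla HEK293T cells, 3,000 per well in medium with 2% charcoal-stripped FBS, were preincubated 6 hr at 37C, then exposed to compounds for 16 hr; viability was read as CellTiter-Glo luminescence after 30 min at room temperature.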
# [5] = qHTS assay to identify small molecule antagonists of the TGF-beta/Smad signaling pathway - cell viability counter screen (AID 1346824); also: nearly all actives have a fitted effect of over 50% in size
# How it was run: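 SBE-bla HEK 293T cells were plated overnight at 37 C, then given compounds in DMSO plus TGF-beta1 (added as 0.25 ng/mL solution) for 5 hr. After the bla read, CellTiter-Glo was added to the same wells and luminescence read after 30 min at room temperature.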
# [6] = qHTS assay to identify small molecule agonists of the TGF-beta/Smad signaling pathway - cell viability counter screen (AID 1346829); also: top concentration of the series differs between compounds; nearly all actives have a fitted effect of over 45% in size
# How it was run: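 SBE-bla HEK 293T cells plated overnight, compound exposure 5 hr at 37 C. Viability read in the same wells by CellTiter-Glo luminescence after 30 min at room temperature, following the beta-lactamase read.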
# [7] = target: Thyrotropin-releasing hormone receptor (Homo sapiens) (UniProt P34981); experiment: qHTS assay to identify small molecule antagonists of the thyrotropin-releasing hormone receptor (TRHR) signaling pathway (AID 1346877; active = well fitted inhibition curve with a large enough effect in the repeat runs, not every such curve was filed as active; also: series mostly up to about 51 µM)
# How it was run: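 Following an 18 h incubation at 37 °C and a 2 h calcium dye load, TRHR-HEK293 cells were exposed to compound (5 min, room temperature) and challenged with TRH, 1 nM final.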
# [8] = target: Thyrotropin-releasing hormone receptor (Homo sapiens) (UniProt P34981); experiment: qHTS assay to identify small molecule agonists of the thyrotropin-releasing hormone receptor (TRHR) signaling pathway (AID 1346891; calls by dose curve; also: series mostly up to about 58 µM)
# How it was run: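 TRHR-expressing HEK293 cells were plated 18 h at 37 °C/5% CO2, loaded with calcium dye 2 h at 37 °C, then given compound in DMSO; fluorescence was read kinetically for 3 min at 1 s intervals.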
# [9] = Human pregnane X receptor (PXR) small molecule agonists, qHTS cell viability counter screen (AID 1346977); also: nearly all actives have a fitted effect of over 50% in size
# How it was run: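 PXR-Luc HepG2 cells in medium with 5% charcoal-stripped FBS were pre-incubated 5hr, then exposed to compounds for 24hr at 37C. Viability was read in the same wells by CellTiter-Fluor fluorescence, reagent added after 23hr with a 1hr incubation.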
# [10] = Caspase-3/7 induction in CHO-K1 cells by small molecules, qHTS cell viability counter screen (AID 1346979); also: nearly all actives have a fitted effect of over 35% in size
# How it was run: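 Wild-type CHO-K1 cells were seeded at 1,500 per well, rested 5hr at 37 C, then exposed to compounds in DMSO. After 16hr, CellTiter-Fluor reagent was added and fluorescence read 1hr later as the viability measure.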
# [11] = Caspase-3/7 induction in CHO-K1 cells by small molecules, qHTS assay (AID 1346980); also: nearly all actives have a fitted effect of over 15% in size
# How it was run: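 Wild-type cells were seeded at 1,500 per well and settled 5 hr at 37 C, 5% CO2, then exposed to DMSO-dissolved compounds for 17 hr. Caspase-Glo 3/7 reagent was added, and luminescence was read after 30min at room temperature.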
# [12] = Caspase-3/7 induction in HepG2 cells by small molecules, qHTS cell viability counter screen (AID 1346981); also: series mostly up to about 92 µM; nearly all actives have a fitted effect of over 30% in size
# How it was run: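 Viability determined by CellTiter-Fluor fluorescence in HepG2 wells also used for the luminescent Caspase-Glo 3/7 read. Compounds were present for 16 hr at 37 C, 5% CO2 before reagent addition.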
# [13] = target: Nuclear receptor subfamily 1 group I member 2 (Homo sapiens) (UniProt O75469); experiment: Human pregnane X receptor (PXR) small molecule agonists, qHTS assay (AID 1346982); also: nearly all actives have a fitted effect of over 35% in size; also: potency is read from the fitted curve at half-maximal effect
# How it was run: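 Compound-induced hPXR transactivation of a CYP3A4 luciferase reporter was scored in HepG2 PXR-Luc cells over 24 hr at 37 C, 5% CO2, by luminescence.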
# [14] = target: Acetylcholinesterase (Homo sapiens) (UniProt P22303); experiment: Acetylcholinesterase (AChE) small molecule antagonists: colormetric cell-based qHTS assay (AID 1347395; calls by dose curve; also: nearly all actives have a fitted effect of over 30% in size)
# How it was run: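 SH-SY5Y cells, plated overnight at 37 C, were exposed to compounds for 30 min at 37 C and 5% CO2. Acetylthiocholine plus DTNB was then added, and thiocholine from endogenous AChE was quantified colorimetrically after 90 min at 37 C.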
# [15] = target: Progesterone receptor (Homo sapiens) (UniProt P06401); experiment: qHTS assay to identify small molecule antagonists of the progesterone receptor (PR) signaling pathway (AID 1346795; active = well fitted inhibition curve with a large enough effect in the signal ratio in the repeat runs, not every such curve was filed as active; the % refers to the signal ratio)
# How it was run: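 PR-UAS-bla HEK293T cells carrying a UAS-driven beta-lactamase reporter were plated in medium with 2% charcoal-stripped FBS and rested 6 hr at 37C. Compounds were added with 1 nM R5020 (final) for 16 hr, then FRET substrate loaded 2 hr at room temperature.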
# [16] = Caspase-3/7 induction in HepG2 cells by small molecules, qHTS assay (AID 1346978); also: nearly all actives have a fitted effect of over 15% in size
# How it was run: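 Wild-type HepG2 cells (2,000/well) were settled 5 h at 37 C, 5% CO2, then exposed to compounds in DMSO for 17 h. Caspase-3/7 activity was read by luminescence 30 min after adding Caspase-Glo 3/7 reagent at room temperature.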
# [17] = qHTS assay to identify small molecule agonists of the TGF-beta/Smad signaling pathway (AID 1346859; active = well fitted activation curve with a large enough effect in the signal ratio in the repeat runs, not every such curve was filed as active; the % refers to the signal ratio; also: series mostly up to about 77 µM)
# How it was run: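 HEK 293T cells stably carrying a beta-lactamase reporter driven by the Smad binding element were seeded overnight, exposed to DMSO-dissolved compounds for 5 hr at 37 C, 5% CO2, then loaded with FRET substrate for 2 hr at room temperature.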
# [18] = target: Nuclear receptor subfamily 1 group I member 2 (Rattus norvegicus) (UniProt Q9R1A7); experiment: Rat pregnane X receptor (rPXR) activation by small molecules, qHTS assay (AID 1346983); details: rPXR luciferase reporter cells, One-Glo luminescence, 24 h; stronger effect = higher value; also: nearly all actives have a fitted effect of over 20% in size
# How it was run: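 Cell-based rPXR luciferase reporter assay, 2,000 cells per well, rested 5hr at 37 C before compound addition in DMSO, then 24 hr at 37 C. One-Glo reagent was added and luminescence read after 30 min at room temperature.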
# [19] = target: Nuclear receptor subfamily 1 group I member 2 (Homo sapiens) (UniProt O75469); experiment: CYP3A4 induction through human pregnane X receptor (PXR) by small molecules, qHTS assay (AID 1346984); also: nearly all actives have a fitted effect of over 40% in size
# How it was run: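 Readings come from a luciferase reporter: DPX-2 cells, which are HepG2 cotransfected with PXR and a CYP3A4-promoter construct, were exposed to test compounds for 24 h at 37C before One-Glo detection.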
# [20] = target: Nuclear receptor subfamily 1 group I member 2 (Homo sapiens) (UniProt O75469); experiment: Human pregnane X receptor (PXR) activation by small molecules, qHTS assay (AID 1346985); also: nearly all actives have a fitted effect of over 40% in size
# How it was run: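 DPX-2 cells (HepG2 co-transfected with a PXR response element and a CYP3A4-promoter luciferase construct) were seeded at 2,000 per well, rested 5 hr at 37C, then exposed to DMSO-dissolved compounds for 24 hr. Activation was read as luciferase luminescence.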
# Acetylcholinesterase (Homo sapiens), sequence (P22303 whole entry, looked up): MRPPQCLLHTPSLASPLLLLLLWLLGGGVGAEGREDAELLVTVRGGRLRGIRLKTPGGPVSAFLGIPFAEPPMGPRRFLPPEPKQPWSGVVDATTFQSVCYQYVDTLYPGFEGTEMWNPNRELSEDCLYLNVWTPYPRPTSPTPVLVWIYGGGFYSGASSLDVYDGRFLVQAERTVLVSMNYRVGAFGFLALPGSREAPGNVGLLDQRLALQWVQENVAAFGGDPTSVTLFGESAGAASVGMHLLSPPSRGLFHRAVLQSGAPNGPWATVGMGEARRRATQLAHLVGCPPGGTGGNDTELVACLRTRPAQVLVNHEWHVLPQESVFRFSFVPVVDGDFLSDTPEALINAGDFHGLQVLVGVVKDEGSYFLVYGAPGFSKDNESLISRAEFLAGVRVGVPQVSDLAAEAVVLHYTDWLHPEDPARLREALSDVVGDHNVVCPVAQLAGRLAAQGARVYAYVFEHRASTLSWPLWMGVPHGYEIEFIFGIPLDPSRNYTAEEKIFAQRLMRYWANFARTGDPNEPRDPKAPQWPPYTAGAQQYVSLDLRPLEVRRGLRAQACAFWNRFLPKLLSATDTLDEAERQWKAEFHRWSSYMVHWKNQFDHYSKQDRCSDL
# Progesterone receptor (Homo sapiens), sequence (P06401 whole entry, looked up): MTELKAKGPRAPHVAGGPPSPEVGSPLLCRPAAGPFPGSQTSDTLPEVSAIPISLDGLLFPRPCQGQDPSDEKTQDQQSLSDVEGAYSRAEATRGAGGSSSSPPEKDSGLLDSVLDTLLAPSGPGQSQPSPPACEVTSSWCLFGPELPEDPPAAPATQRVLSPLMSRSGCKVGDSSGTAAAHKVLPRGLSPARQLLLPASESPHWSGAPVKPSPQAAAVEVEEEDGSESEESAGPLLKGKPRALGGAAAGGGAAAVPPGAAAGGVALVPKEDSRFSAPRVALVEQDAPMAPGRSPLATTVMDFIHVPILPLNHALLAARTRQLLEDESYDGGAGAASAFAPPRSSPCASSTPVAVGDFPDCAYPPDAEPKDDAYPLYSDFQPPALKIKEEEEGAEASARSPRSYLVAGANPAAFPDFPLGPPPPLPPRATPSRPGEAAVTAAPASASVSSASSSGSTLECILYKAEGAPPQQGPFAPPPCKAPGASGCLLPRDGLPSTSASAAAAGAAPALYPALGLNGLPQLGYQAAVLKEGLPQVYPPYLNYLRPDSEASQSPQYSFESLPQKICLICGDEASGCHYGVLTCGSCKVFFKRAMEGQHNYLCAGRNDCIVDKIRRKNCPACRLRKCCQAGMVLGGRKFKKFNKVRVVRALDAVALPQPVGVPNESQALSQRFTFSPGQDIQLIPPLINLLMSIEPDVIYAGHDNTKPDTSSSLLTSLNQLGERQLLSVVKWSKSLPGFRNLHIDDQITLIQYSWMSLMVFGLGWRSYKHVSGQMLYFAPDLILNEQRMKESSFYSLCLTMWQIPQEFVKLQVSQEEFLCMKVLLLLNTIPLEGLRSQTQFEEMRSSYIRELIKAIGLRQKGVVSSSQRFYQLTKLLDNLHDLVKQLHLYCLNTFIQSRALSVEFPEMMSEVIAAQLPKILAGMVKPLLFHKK
# Nuclear receptor subfamily 1 group I member 2 (Homo sapiens), sequence (O75469 whole entry, looked up): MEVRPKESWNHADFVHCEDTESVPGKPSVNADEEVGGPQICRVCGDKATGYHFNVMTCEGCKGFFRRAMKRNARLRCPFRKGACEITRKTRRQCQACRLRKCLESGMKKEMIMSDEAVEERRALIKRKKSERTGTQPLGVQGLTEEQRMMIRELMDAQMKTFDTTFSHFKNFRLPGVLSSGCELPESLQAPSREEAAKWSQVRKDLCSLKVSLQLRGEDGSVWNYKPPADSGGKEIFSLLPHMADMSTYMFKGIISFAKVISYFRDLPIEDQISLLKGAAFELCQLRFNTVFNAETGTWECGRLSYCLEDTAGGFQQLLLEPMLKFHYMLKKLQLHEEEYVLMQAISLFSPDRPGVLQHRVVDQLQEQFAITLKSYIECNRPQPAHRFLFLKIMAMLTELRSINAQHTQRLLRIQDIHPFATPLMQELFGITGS
# Thyrotropin-releasing hormone receptor (Homo sapiens), sequence (P34981 whole entry, looked up): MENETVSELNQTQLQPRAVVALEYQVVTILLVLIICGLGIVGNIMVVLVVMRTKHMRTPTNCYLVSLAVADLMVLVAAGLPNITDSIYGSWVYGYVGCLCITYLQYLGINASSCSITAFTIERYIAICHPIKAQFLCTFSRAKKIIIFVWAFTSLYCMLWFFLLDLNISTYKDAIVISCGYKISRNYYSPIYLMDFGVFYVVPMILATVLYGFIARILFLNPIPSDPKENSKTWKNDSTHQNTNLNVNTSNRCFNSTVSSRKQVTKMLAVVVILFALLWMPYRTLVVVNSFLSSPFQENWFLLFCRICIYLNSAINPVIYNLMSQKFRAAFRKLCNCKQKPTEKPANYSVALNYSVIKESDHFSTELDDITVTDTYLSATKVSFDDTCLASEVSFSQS
# Nuclear receptor subfamily 1 group I member 2 (Rattus norvegicus), sequence (Q9R1A7 whole entry, looked up): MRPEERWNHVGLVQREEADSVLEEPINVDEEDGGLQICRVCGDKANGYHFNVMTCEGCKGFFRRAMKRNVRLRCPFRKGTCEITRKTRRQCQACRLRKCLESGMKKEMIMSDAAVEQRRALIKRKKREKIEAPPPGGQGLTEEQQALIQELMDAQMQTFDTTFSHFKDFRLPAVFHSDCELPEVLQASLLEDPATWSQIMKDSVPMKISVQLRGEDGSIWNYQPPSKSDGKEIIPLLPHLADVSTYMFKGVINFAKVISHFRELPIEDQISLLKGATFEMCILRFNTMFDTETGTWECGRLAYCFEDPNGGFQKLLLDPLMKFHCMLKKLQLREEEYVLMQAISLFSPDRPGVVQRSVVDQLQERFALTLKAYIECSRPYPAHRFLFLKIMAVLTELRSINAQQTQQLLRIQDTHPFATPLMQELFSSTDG
Structure (SMILES),Potency [1],Potency [2],Potency [3],Potency [4],outcome [5],Potency [6],Potency [7],outcome [8],Potency [9],Potency [10],outcome [11],Potency [12],Potency [13],Potency [14],Potency [15],outcome [16],outcome [17],max activation [18],Potency [19],Potency [20]
C=CCc1cc(OC)c2c(c1)OCO2,inactive,inactive,inactive,inactive,inactive,inactive,inactive,inactive,inactive,inactive,inactive,inactive,36 µM (active),inactive,,,,,,
O=c1[nH]c2ccccc2n1C1CCNCC1,inactive,inactive,,inactive,inactive,inactive,inactive,inactive,inactive,,inactive,inactive,inactive,inactive,inactive,inactive,,,,
NNC(N)=O,inactive,,inactive,inactive,inactive,inactive,inactive,inactive,inactive,inactive,inactive,inactive,,inactive,inactive,inactive,inactive,,,
O=P(O)(O)c1ccccc1,inactive,,inactive,inactive,inactive,inactive,inactive,inactive,inactive,,inactive,inactive,inactive,inactive,inactive,,inactive,,,
[O-][Br+2]([O-])O,inactive,,inactive,inactive,inactive,inactive,inactive,inactive,inactive,inactive,inactive,inactive,inactive,inactive,inactive,,inactive,,,
Oc1ccc(Cc2ccc(O)cc2)cc1,inactive,inactive,inactive,,inactive,inactive,,,inactive,inactive,inactive,inactive,54.9 µM (active),inactive,,inactive,inactive,,,
COc1ccc(C=O)cc1O,inactive,,inactive,inactive,inactive,inactive,inactive,inactive,inactive,inactive,inactive,inactive,inactive,inactive,inactive,inactive,inactive,,,
Clc1ccc(C(Cl)(Cl)Cl)cn1,inactive,inactive,,,inactive,inactive,inactive,inactive,inactive,,inactive,inactive,inactive,inactive,inactive,inactive,inactive,,,
CCc1ccc(C2CCNCC2)cc1,inactive,inactive,,,inactive,inactive,inactive,inactive,,,inactive,inactive,inactive,inactive,inactive,inactive,inactive,,,
C[C@]12C=CC(=O)C=C1CC[C@@H]1[C@@H]2CC[C@@]2(C)[C@H]1CC[C@]2(C)O,inactive,3.35 µM (active),,,inactive,inactive,inactive,inactive,inactive,,inactive,inactive,inactive,inactive,inactive,inactive,inactive,-4.23% (inactive),inactive,
O=C(Cl)OCc1ccccc1,inactive,,inactive,inactive,inactive,inactive,inactive,inactive,inactive,inactive,inactive,inactive,inactive,inactive,inactive,inactive,inactive,,,
COC(=O)c1ccccc1CS(=O)(=O)NC(=O)Nc1nc(OC)cc(OC)n1,inactive,,inactive,inactive,inactive,inactive,inactive,inactive,inactive,,inactive,inactive,34.4 µM (active),inactive,inactive,inactive,inactive,,,
COC1=CC(=O)O[C@@H](/C=C/c2ccccc2)C1,inactive,inactive,inactive,inactive,inactive,inactive,,,inactive,,inactive,inactive,24.7 µM (active),inactive,,inactive,,,,
O=S1(=O)OCCO1,inactive,,inactive,inactive,inactive,inactive,inactive,inactive,,inactive,inactive,inactive,inactive,inactive,inactive,,inactive,,,
CCCOC(=O)Cc1ccc(OCC(=O)N(CC)CC)c(OC)c1,inactive,inactive,inactive,inactive,inactive,inactive,inactive,inactive,inactive,inactive,inactive,inactive,15 µM (active),inactive,,inactive,inactive,,,
CC[C@H](O)C(C[C@H](C)N(C)C)(c1ccccc1)c1ccccc1,inactive,inactive,,inactive,inactive,inactive,,,,inactive,inactive,inactive,inactive,inactive,,inactive,inactive,,,
CCNc1nc(Cl)nc(NC(C)(C)C)n1,inactive,inactive,inactive,inactive,inactive,inactive,inactive,inactive,,inactive,inactive,inactive,30.6 µM (active),inactive,,inactive,inactive,,,
ClC1=C(Cl)C2(Cl)C(CBr)CC1(Cl)C2(Cl)Cl (stereo unspecified),inactive,,inactive,68.6 µM (active) and inactive,inactive,inactive,inactive,inactive,inactive,,inactive,inactive,48.6 µM (active) and inactive,inactive,inactive,,inactive,0.545% (inactive),inactive,inactive
